Compound activity deposited in PubChem by several laboratories.
Most compounds without a hit are left out; they make up all but 4.7% or so of the library.
3CLpro inhibitor = SARS-CoV 3CLpro protease inhibition | 0.14% of 290,000 active | inhibition, % at 6 µM | P0C6X7 | recombinant SARS-CoV 3CLpro, quenched FRET peptide cleavage; in the data active = inhibition above about 12%
FBA Mtb inh = inhibitors of M. tuberculosis fructose-bisphosphate aldolase. purified M. tuberculosis FBA, fluorescence read-out. inhibition, % at 1 µM. P9WQA3. 2.3% of 360,000 active; in the data active = inhibition above about 27%;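 note: 0% = vehicle and 100% = reference inhibitor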
Target sequence (P9WQA3 whole entry, looked up): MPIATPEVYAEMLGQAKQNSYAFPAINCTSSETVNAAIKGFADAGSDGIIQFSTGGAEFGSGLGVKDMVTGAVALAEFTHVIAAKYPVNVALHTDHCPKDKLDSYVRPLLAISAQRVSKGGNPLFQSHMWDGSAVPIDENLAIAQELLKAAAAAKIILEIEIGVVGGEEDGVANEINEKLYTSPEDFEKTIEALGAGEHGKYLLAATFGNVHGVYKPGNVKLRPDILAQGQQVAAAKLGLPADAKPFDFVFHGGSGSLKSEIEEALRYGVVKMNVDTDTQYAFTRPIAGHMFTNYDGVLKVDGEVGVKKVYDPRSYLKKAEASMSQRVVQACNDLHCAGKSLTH
GDH-TPI counter = inhibits GDH-TPI coupling enzymes, artifact for Mtb FBA screen; GDH-TPI coupled enzyme counterscreen, NADH absorbance; inhibition, % at 4.8 µM; 1.2% of 360,000 active; AID 588335;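 note: 0% = DMSO wells and 100% = wells lacking the enzyme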
RecA splice inh = Mtb RecA intein splicing inhibition. 0.75% of 290,000 active. P9WHJ3. AID 2221. cell-free RecA intein splicing, fluorescence. inhibition, % (no concentration beside the values); in the data active = inhibition above about 30%;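 note: 0% = vehicle wells and 100% = reference inhibitor control wells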
VHR inh abs = blocks human VHR1 dual specificity phosphatase. 0.52% of 290,000 active. recombinant VHR phosphatase, pNPP absorbance. P51452. inhibition, % at 13.3 µM; in the data active = inhibition above about 50%
Target sequence (P51452 whole entry, looked up): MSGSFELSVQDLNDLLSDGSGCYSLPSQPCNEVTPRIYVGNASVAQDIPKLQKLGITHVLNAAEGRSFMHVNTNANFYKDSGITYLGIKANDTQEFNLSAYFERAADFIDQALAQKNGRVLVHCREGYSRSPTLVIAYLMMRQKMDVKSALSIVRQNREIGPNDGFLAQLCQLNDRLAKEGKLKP
CCHF vOTU inh = CCHFV vOTU protease inhibition; inhibition, % at 11.5 µM; Pep-AMC fluorescence; 0.55% of 370,000 active; note: 0% = vehicle wells with enzyme and 100% = no enzyme wells
The depositor's hits bear a star; i = inactive; nt = no result shown; + = active, no number. Cut-off read from the data, not from the text of the source, unless noted: active = inhibition above about 30%; inactive = the rest.

SMILES	3CLpro inhibitor	FBA Mtb inh	GDH-TPI counter	RecA splice inh	VHR inh abs	CCHF vOTU inh
CC(NC(=O)CCNS(=O)(=O)c1ccccc1)c1ccccc1 (stereo unspecified)	-3	1	8	-3	-7	5
Cc1ccccc1Cn1cc(NC(=O)c2cc(C3CC3)on2)cn1	2	1	5	2	-6	-9
CCN(CC)c1ccc(/C=N/n2nnnc2N)c(O)c1	-5	1	38*	-38	-8	4
CC1=C([N+](=O)[O-])C(c2ccccc2Cl)NC(=O)N1 (stereo unspecified)	-5	0	17	-1	18	-2
O=[N+]([O-])c1c(Nc2ccccc2O)cc(N2CCOCC2)c2nonc12	1	-15	32*	1	15	1
CN(C)c1ccc(-c2nnc(-c3cccs3)o2)cc1	3	21	21	0	0	-12
Cc1c(CC(=O)O)c(=O)oc2cc(OCc3ccc(F)cc3F)ccc12	3	156*	18	-1	14	-70
N#C/C(=N\Nc1ccc(Cl)cc1)C(N)=S	2	-18	4	24	12	4
CCC(C)Nc1nc(Cl)nc(N(C#N)CN2C(=O)c3ccccc3S2(=O)=O)n1 (stereo unspecified)	-2	2	3	37*	-10	3
CCc1nc2c(OCCC3CCCCC3)cccn2c1N(C)C(=O)c1ccc(OC)cc1	nt	-3	-2	nt	nt	21
Cc1cc(C(=O)Nc2ccc(Br)cc2F)n(-c2ccccc2)n1	-4	-2	-3	3	58*	-9
Cc1c(CC(=O)N2C[C@H]3C[C@@H](C2)c2cccc(=O)n2C3)c(=O)oc2cc(O)c(Cl)cc12	0	nt	31*	-486	12	-286
COc1ccc(NC(=O)CCC(=O)Nc2ccc3nc(N4CCOCC4)cc(C)c3c2)c(OC)c1	-6	14	-5	1	33	-4
Cc1ccccc1N=C1NC(=O)/C(=C/c2cccn2-c2cccc(C(=O)O)c2)S1	-3	nt	nt	3	56*	-7
CCCn1c(SCC(=O)Nc2nonc2C)nnc1-c1ccoc1C	-7	+	-1	nt	7	7
C=C(C)C(=O)NC1=NN(c2ccccc2)C(=O)C1	-3	5	-5	73*	6	11
Cc1ccc(NC(=S)N/N=C/c2c(Cl)cccc2Cl)c(C)c1	4	-1	10	7	17	4
O=C(O)c1ccc(N=Cc2c(O)n(Cc3ccc(F)cc3)c(=O)[nH]c2=O)cc1	-7	-6	1	0	-7	-2
COCCOC(=O)c1cc(C(=O)c2cc(F)ccc2O)coc1=N	1	17	37*	-61	-4	-8
COc1ccc(NC(=S)N(C(C)C)C2CCN(C(C)C)CC2)cc1Cl	-3	nt	nt	2	53*	nt
COc1cccc(CNC(=O)C2(C)Oc3ccccc3NC2=O)c1 (stereo unspecified)	-1	1	0	-1	-2	-1
COc1ccc(CN2CCNC(=O)C2CC(=O)N(C)Cc2ccncn2)c(OC)c1 (stereo unspecified)	2	-2	3	31*	4	2
CCn1c(=S)sc2c(=O)n(-c3ccccc3)c(=S)[nH]c21	-3	0	35*	1	8	-6
COc1cccc(-c2coc3cc4oc(=O)c(CCC(=O)O)c(C)c4cc23)c1	-2	3	0	1	89	16
CCN(CC)c1ccc(/C=N/NC(=O)CNC(=O)C2COc3ccccc3O2)c(O)c1 (stereo unspecified)	0	5	33*	-2	6	25
SMILES	3CLpro inhibitor	FBA Mtb inh	GDH-TPI counter	RecA splice inh	VHR inh abs	CCHF vOTU inh
O=C(N/N=C\C=C\c1ccc2c(c1)OCO2)C1COc2cc3ccccc3cc2O1 (stereo unspecified)	-3	0	49*	-1	28	6
O=C1c2ccccc2NC(c2ccc(O)c(O)c2)N1c1ccccc1Cl (stereo unspecified)	4	6	41*	-4	0	-12
COc1ccc(C(=O)Nc2nnc(S(=O)(=O)N3CCC(C)CC3)s2)cc1OC	10	4	46*	-5	-17	15
CC(C)[C@@H]1CC[C@@H](C)C[C@H]1OC[B-](F)(F)F	nt	nt	nt	nt	nt	7
COc1ccc(/C=N/NC(=S)NC2CCS(=O)(=O)C2)cc1OC (stereo unspecified)	9	-3	41*	0	18	4
CCC(C)(C)NC(=O)C(c1ccc(OC)cc1)N(C(=O)CCC(=O)Nc1cc(C)on1)c1ccccc1F (stereo unspecified)	1	0	-4	1	19	13
CC1CCN(S(=O)(=O)c2ccc(S(=O)(=O)N3CCCN(Cc4ccccc4)C3)cc2)CC1	2	nt	nt	nt	nt	nt
O=c1oc2cc(O)ccc2cc1-c1nc2ccccc2o1	nt	+	nt	nt	nt	-402
Cc1cc(/C=C(\C#N)C(=O)OCC(=O)Nc2ccc(OC(F)F)cc2)c(C)n1CC(C)C	1	0	31*	-6	8	19
COc1cccc(C(C(=O)NC2CCCC2)N(Cc2cccnc2)C(=O)Cc2cccs2)c1 (stereo unspecified)	6	0	-2	0	50*	9
C[C@@H]1COc2cc(NCCO)ccc2S(=O)(=O)N1	nt	nt	nt	nt	nt	-2
COc1ccccc1CNCC(=O)N1CC(=O)Nc2ccccc21	-2	8	1	-1	9	-1
COc1ccc(NC(=S)N(CCC(C)C)C2CCN(C(C)C)CC2)cc1	1	0	0	1	-3	3
Cc1c(Cc2ccccc2)c(=O)oc2cc(OCC(=O)N3CCC(C(N)=O)CC3)ccc12	-2	124*	16	nt	33	-74
Cc1cccc(N2CC(C(=O)OCC(=O)Nc3sccc3C(N)=O)CC2=O)c1C (stereo unspecified)	nt	-2	3	nt	nt	2
N#Cc1ccccc1S(=O)(=O)N1CCC(C(=O)NCc2ccccc2CN2CCCC2)CC1	nt	-1	9	nt	nt	12
COc1ccccc1/C=C/C=N/NC(=O)c1ccc(=O)n(C)c1	6	2	51*	-1	21	15
Cn1cccc1C(=O)OCc1cc(-c2ccco2)on1	nt	-2	3	nt	nt	4
CC(=O)Nc1nc2n(n1)C(c1ccc(F)cc1)C=C(c1ccccc1)N2 (stereo unspecified)	0	17	13	i	3	-19
O=C1OCCN1C(=O)[C@H]1[C@H](c2ccc([N+](=O)[O-])cc2)C(c2ccc(F)cc2)=NN1c1ccc(Br)cc1	nt	1	30	nt	nt	32*
O=[N+]([O-])c1cc(S(=O)(=O)Nc2ccccc2)ccc1NCc1cccnc1	-4	-7	8	-5	60*	-1
CCC12CCCN3CCC4(C(=C(C(=O)OC)C1)Nc1ccccc14)C32 (stereo unspecified)	-1	4	33*	2	3	13
Cn1cc(/C=N/NC(=O)c2cc3cc(Br)ccc3o2)c2ccccc21	1	1	1	-35	33	6
Cc1ccc(C)c(OCCNc2ncccc2[N+](=O)[O-])c1	-1	-5	5	11	30	7
CCOC(=O)N(C)[C@H]1C[C@H]2c3[nH]c4c(-c5cccc(C)c5)cccc4c3CCN2C[C@H]1[C@H](C)O	nt	nt	nt	nt	nt	3
